# Measured values taken from the supplement of paper PMC12282887.
# ± gives the standard deviation of the averaged measurements.
# Legend:
# Assay in all cases: promoter activity interaction Z-score (Lux/OD deviation from empty-vector control); higher = stronger promoter induction by the compound
# [1] = system: E. coli BW25113 acrABp lux reporter
# Procedure, shortened: (§1)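 Wild-type E. coli BW25113 and three single-gene deletion strains, each carrying a low-copy luxCDABE promoter reporter, were grown at 37°C in 40 µl LB Lennox per well of a 384-well plate. Every compound was applied at four 1:2 dilutions in biological duplicates, and OD600 and luminescence were read every 30 min for 12 h. Integration covered 0–8 h for wild type and 1–9 h for deletion strains, and wells under 10% of the median growth value were removed. Scores are Z-transformed residuals of growth-normalised luminescence fitted against a control.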
# [2] = system: E. coli BW25113 marRABp lux reporter
# Procedure, shortened: as §1
# [3] = system: E. coli BW25113 micFp lux reporter
# Procedure, shortened: as §1
# [4] = system: E. coli BW25113 ompFp lux reporter
# Procedure, shortened: as §1
# [5] = system: E. coli BW25113 robp lux reporter
# Procedure, shortened: as §1
# [6] = system: E. coli BW25113 soxSp lux reporter
# Procedure, shortened: as §1
# [7] = system: E. coli BW25113 tolCp lux reporter
# Procedure, shortened: as §1
# [8] = 0.25 µg/ml, genetic background: wild type
# [9] = 0.25 µg/ml, genetic background: ΔmarA
# [10] = 0.25 µg/ml, genetic background: Δrob
# [11] = 0.25 µg/ml, genetic background: ΔsoxS
# [12] = 0.5 µg/ml, genetic background: wild type
# [13] = 0.5 µg/ml, genetic background: ΔmarA
# [14] = 0.5 µg/ml, genetic background: Δrob
# [15] = 0.5 µg/ml, genetic background: ΔsoxS
# [16] = 1 µg/ml, genetic background: wild type
# [17] = 1 µg/ml, genetic background: ΔmarA
# [18] = 1 µg/ml, genetic background: Δrob
# [19] = 1 µg/ml, genetic background: ΔsoxS
# [20] = 2 µg/ml, genetic background: wild type
# [21] = 2 µg/ml, genetic background: ΔmarA
# [22] = 2 µg/ml, genetic background: Δrob
# [23] = 2 µg/ml, genetic background: ΔsoxS
smiles,measurement,setting,value
CC1(C)S[C@@H]2[C@H](NC(=O)[C@H](N)c3ccc(O)cc3)C(=O)N2[C@H]1C(=O)O [Amoxicillin],promoter activity interaction Z-score,[1]; [8],-0.14 ± 0.051
same,promoter activity interaction Z-score,[1]; [9],-0.253 ± 0.59
same,promoter activity interaction Z-score,[1]; [10],-0.295 ± 0.22
same,promoter activity interaction Z-score,[1]; [11],-0.0223 ± 0.27
same,promoter activity interaction Z-score,[1]; [12],0.0232 ± 0.18
same,promoter activity interaction Z-score,[1]; [13],0.274 ± 0.094
same,promoter activity interaction Z-score,[1]; [14],-0.216 ± 0.0076
same,promoter activity interaction Z-score,[1]; [15],-0.454 ± 0.18
same,promoter activity interaction Z-score,[1]; [16],0.074 ± 0.092
same,promoter activity interaction Z-score,[1]; [17],-0.334 ± 1.8
same,promoter activity interaction Z-score,[1]; [18],-0.382 ± 0.033
same,promoter activity interaction Z-score,[1]; [19],-0.0766 ± 0.0011
same,promoter activity interaction Z-score,[1]; [20],2.15
same,promoter activity interaction Z-score,[1]; [21],0.388
same,promoter activity interaction Z-score,[1]; [22],0.134
same,promoter activity interaction Z-score,[2]; [8],-0.00562 ± 0.025
same,promoter activity interaction Z-score,[2]; [9],-0.347 ± 0.22
same,promoter activity interaction Z-score,[2]; [10],-0.215 ± 0.082
same,promoter activity interaction Z-score,[2]; [11],-0.207 ± 0.2
same,promoter activity interaction Z-score,[2]; [12],-0.157 ± 0.027
same,promoter activity interaction Z-score,[2]; [13],-0.297 ± 0.22
same,promoter activity interaction Z-score,[2]; [14],-0.322 ± 0.047
same,promoter activity interaction Z-score,[2]; [15],-0.372 ± 0.14
same,promoter activity interaction Z-score,[2]; [16],-0.138 ± 0.097
same,promoter activity interaction Z-score,[2]; [17],-0.483 ± 0.18
same,promoter activity interaction Z-score,[2]; [18],-0.211 ± 0.031
same,promoter activity interaction Z-score,[2]; [19],-0.251 ± 0.091
same,promoter activity interaction Z-score,[2]; [20],2.97
same,promoter activity interaction Z-score,[2]; [21],2.07
same,promoter activity interaction Z-score,[2]; [22],3.21
same,promoter activity interaction Z-score,[2]; [23],1.67
same,promoter activity interaction Z-score,[3]; [8],0.256 ± 0.44
same,promoter activity interaction Z-score,[3]; [9],-0.0861 ± 0.065
same,promoter activity interaction Z-score,[3]; [10],0.0252 ± 0.083
same,promoter activity interaction Z-score,[3]; [11],-0.211 ± 0.11
same,promoter activity interaction Z-score,[3]; [12],0.278 ± 0.29
same,promoter activity interaction Z-score,[3]; [13],-0.0538 ± 0.13
same,promoter activity interaction Z-score,[3]; [14],0.0683 ± 0.17
same,promoter activity interaction Z-score,[3]; [15],-0.261 ± 0.46
same,promoter activity interaction Z-score,[3]; [16],0.0789 ± 0.095
same,promoter activity interaction Z-score,[3]; [17],-0.0503 ± 0.00046
same,promoter activity interaction Z-score,[3]; [18],0.0923 ± 0.071
same,promoter activity interaction Z-score,[3]; [19],-0.05 ± 0.078
same,promoter activity interaction Z-score,[3]; [20],1.75 ± 2.8
same,promoter activity interaction Z-score,[3]; [21],-0.285 ± 0.003
same,promoter activity interaction Z-score,[3]; [22],-0.0252 ± 0.1
same,promoter activity interaction Z-score,[3]; [23],-0.185 ± 0.25
same,promoter activity interaction Z-score,[4]; [8],0.146 ± 0.14
same,promoter activity interaction Z-score,[4]; [9],-0.696 ± 0.38
same,promoter activity interaction Z-score,[4]; [10],-0.183 ± 0.067
same,promoter activity interaction Z-score,[4]; [11],-0.811 ± 0.064
same,promoter activity interaction Z-score,[4]; [12],0.133 ± 0.13
same,promoter activity interaction Z-score,[4]; [13],-0.265 ± 0.34
same,promoter activity interaction Z-score,[4]; [14],-0.637 ± 0.024
same,promoter activity interaction Z-score,[4]; [15],-0.837 ± 0.48
same,promoter activity interaction Z-score,[4]; [16],-0.523 ± 0.21
same,promoter activity interaction Z-score,[4]; [17],-0.753 ± 0.13
same,promoter activity interaction Z-score,[4]; [18],-0.725 ± 0.24
same,promoter activity interaction Z-score,[4]; [19],-0.869 ± 0.041
same,promoter activity interaction Z-score,[4]; [21],-1.92
same,promoter activity interaction Z-score,[5]; [8],0.459 ± 0.29
same,promoter activity interaction Z-score,[5]; [9],-0.028 ± 0.04
same,promoter activity interaction Z-score,[5]; [10],-0.226 ± 0.034
same,promoter activity interaction Z-score,[5]; [11],-0.349 ± 0.75
same,promoter activity interaction Z-score,[5]; [12],0.699 ± 0.03
same,promoter activity interaction Z-score,[5]; [13],-0.354 ± 0.23
same,promoter activity interaction Z-score,[5]; [14],0.168 ± 0.52
same,promoter activity interaction Z-score,[5]; [15],-0.698 ± 0.12
same,promoter activity interaction Z-score,[5]; [16],-0.0437 ± 0.14
same,promoter activity interaction Z-score,[5]; [17],-0.0839 ± 0.86
same,promoter activity interaction Z-score,[5]; [18],0.396 ± 1.2
same,promoter activity interaction Z-score,[5]; [19],-1.05 ± 0.49
same,promoter activity interaction Z-score,[5]; [20],-1.64
same,promoter activity interaction Z-score,[5]; [21],0.17
same,promoter activity interaction Z-score,[6]; [8],0.174 ± 0.46
same,promoter activity interaction Z-score,[6]; [9],-0.165 ± 0.13
same,promoter activity interaction Z-score,[6]; [10],0.236 ± 0.24
same,promoter activity interaction Z-score,[6]; [11],-0.199 ± 0.15
same,promoter activity interaction Z-score,[6]; [12],0.319 ± 0.15
same,promoter activity interaction Z-score,[6]; [13],-0.00956 ± 0.1
same,promoter activity interaction Z-score,[6]; [14],0.0715 ± 0.076
same,promoter activity interaction Z-score,[6]; [15],-0.424 ± 0.15
same,promoter activity interaction Z-score,[6]; [16],0.0777 ± 0.017
same,promoter activity interaction Z-score,[6]; [17],-0.259 ± 0.12
same,promoter activity interaction Z-score,[6]; [18],0.156 ± 0.14
same,promoter activity interaction Z-score,[6]; [19],-0.361 ± 0.23
same,promoter activity interaction Z-score,[6]; [20],0.325 ± 0.57
same,promoter activity interaction Z-score,[6]; [21],-0.389 ± 0.55
same,promoter activity interaction Z-score,[6]; [22],0.0112 ± 0.1
same,promoter activity interaction Z-score,[6]; [23],0.999 ± 0.21
same,promoter activity interaction Z-score,[7]; [8],0.312 ± 0.33
same,promoter activity interaction Z-score,[7]; [9],-0.1 ± 0.033
same,promoter activity interaction Z-score,[7]; [10],0.375 ± 1
same,promoter activity interaction Z-score,[7]; [11],-0.105 ± 0.3
same,promoter activity interaction Z-score,[7]; [12],0.531 ± 0.051
same,promoter activity interaction Z-score,[7]; [13],0.00734 ± 0.28
same,promoter activity interaction Z-score,[7]; [14],0.919 ± 0.041
same,promoter activity interaction Z-score,[7]; [15],-0.655 ± 0.93
same,promoter activity interaction Z-score,[7]; [16],0.148 ± 0.45
same,promoter activity interaction Z-score,[7]; [17],-0.404 ± 0.22
same,promoter activity interaction Z-score,[7]; [18],0.949 ± 0.14
same,promoter activity interaction Z-score,[7]; [19],-0.0133 ± 0.46
same,promoter activity interaction Z-score,[7]; [20],0.917 ± 0.13
same,promoter activity interaction Z-score,[7]; [21],-0.67 ± 0.039
same,promoter activity interaction Z-score,[7]; [22],0.283 ± 0.8
same,promoter activity interaction Z-score,[7]; [23],-0.752 ± 0.58
